# Sampled rows, rich in hits. Any-hit rate of the full collection: about 19%.
# DT40 TDP1 no CPT = qHTS for Inhibitors of human tyrosyl-DNA phosphodiesterase 1 (TDP1): qHTS in cells in absence of CPT; DT40 Tdp1-/- hTDP1 cells, no CPT, ATP luminescence, 48 h; Potency, µM (doses to about 46.2 µM), most hits filed as inhibitors; 420,000 compounds, 15% hits; AID 686978, 2013; note: nearly all actives have a fitted effect of over 55% in size
#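 Stably hTDP1-transfected Tdp1-null chicken DT40 cells were treated with library compounds minus camptothecin and grown for at least 48 hr at 37 °C, after which cellular ATP was quantified by luminescence.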
# IL-1B inflam inh = blocks inflammasome-driven IL-1 beta release; THP-1 LPS/ATP IL-1B secretion, AlphaLISA, 16 h; hits give low values; activity change, % at 57.5 µM; 360,000 compounds, 4.7% hits; in the data active = activity change below about -50%; inconclusive = mostly about -30% to -49%
#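 THP-1 cells pretreated 1 hr with compounds (up to 57.5 uM final), then stimulated with LPS (250 ng/mL final) plus ATP (1.25 mM final); secreted IL-1B measured by AlphaLISA after 16 hr, decreased signal indicating inhibition.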
# DT40 TDP1 CPT = growth inhibition of DT40 Tdp1-/-;hTDP1 cells with camptothecin (screen for TDP1 inhibitors); chicken DT40 Tdp1-/-;hTDP1 cells + 20 nM CPT, ATP luminescence, 48 h; Potency, µM (highest dose often 46.2 µM), most hits filed as inhibitors; 420,000 compounds, 12% hits; note: nearly all actives have a fitted effect of over 55% in size
#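 Chicken DT40 Tdp1-/- cells stably complemented with human TDP1 were seeded at 400 cells/well in medium containing 20 nM camptothecin, exposed to pin-transferred compounds, and grown at 37 °C for at least 48 hr. Viability was read as ATP luminescence.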
# ELG1 repair inh = ELG1-dependent DNA repair inhibition; HEK293T ELG1-luciferase reporter, luminescence, 16 h; DNA damage induced by 5-fluorouridine; Potency, µM (top dose mostly 46.1 µM), usual class: inhibitors; 330,000 compounds, 2.3% hits; AID 504467; note: nearly all actives have a fitted effect of over 55% in size
#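 Cells (2,000 per well) received 5-fluorouridine plus test compound or DMSO and were incubated 16 hr at 37 °C, 5% CO2. Luciferase activity was read by luminescence 30 min after ONE-Glo addition; signal suppression marked inhibition of damage-induced ELG1 function.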
# HT1080NT lethal = kills 2HG-producing HT-1080-NT fibrosarcoma cells; HT-1080-NT fibrosarcoma viability, CellTiter-Glo ATP luminescence, 48 h; Potency, µM (doses to about 46.1 µM), hits mostly cytotoxic; 360,000 compounds, 1.6% hits;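 note: NT is the 2HG producing partner of a matched IDH1 knockdown line; nearly all actives have a fitted effect of over 55% in size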
#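 Luminescent CellTiter-Glo readout after 48 hours of compound exposure at 37 degrees C defined viability of HT-1080-NT cells. Activity was normalized to DMSO wells and cell-free media wells; concentration-response curves were fitted and assigned curve classes.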
# HT1080 IDH1KD tx = kills HT-1080 cells with IDH1 knockdown | HT-1080 IDH1 knockdown viability, ATP luminescence, 48 h | Potency, µM (highest dose often 46.1 µM), usual class: cytotoxic | 360,000 compounds, 2% hits | AID 686971
#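 Knockdown cells (IDH1KD HT-1080) received compounds 2 h after plating at 750 cells/well and were kept 48 h at 37 °C in 5% FBS RPMI. A CellTiter-Glo luminescence read gave % activity for curve fitting.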
# A number is an active result; . = inactive; ? = inconclusive; / = no result given; [ ] = another dose, or the depositor's remark. Unless noted, calls come from the whole dose curve; as a rule, active = well fitted curve in the direction sought with a large enough effect; inconclusive = small, poorly fitted or top-dose-only effect, or another doubt; inactive = no such curve, though single readings can be large; an effect the other way counts as inactive or inconclusive.
SMILES,DT40 TDP1 no CPT,IL-1B inflam inh,DT40 TDP1 CPT,ELG1 repair inh,HT1080NT lethal,HT1080 IDH1KD tx
COc1ccc(CNC(=O)c2ccc(CS(=O)Cc3ccccc3Cl)o2)cc1 (stereo not given),18.4µM,/,?,/,/,/
C=C[C@H]1[C@H](OC2OC(CO)C(O)C(O)C2O)OC=C(C(=O)OC)[C@H]1C[C@H]1CC(=O)C[C@H](CC(=O)CCc2ccc(O)cc2)O1 (stereo not given in full),.,.,.,/,.,.
CCCc1ccc(C(=O)O/N=C(\N)c2ccccn2)cc1,.,-58,?,?,?,?
CCC(=O)Nc1c2c(nn1-c1cccc(Cl)c1)CSC2,0.73µM,.,.,.,.,.
Cc1cccc2c(Nc3ccc4c(c3)OCO4)nc(CN3CCC(N4CCCCC4)CC3)nc12,21µM,/,15µM,/,/,/
Cc1nc2ccccc2nc1OCC(=O)NCc1ccc2c(c1)OCO2,7.3µM,.,15µM,.,.,?
Cc1cccc(NC(=O)c2c(C)nc3ccccn23)c1,.,.,.,?,.,.
CCN(CCCNC(=O)c1cc2c(=O)n(C)c3ccccc3c2s1)c1ccccc1,15µM,/,?,/,/,/
Cc1cc(C)cc(NC(=O)C(Nc2ccccc2)c2ccccc2)c1 (stereo not given),.,.,18µM,?,.,.
CCNc1ncc2nc(-c3ccccc3)c(=O)n(Cc3ccc(F)cc3)c2n1,.,/,.,/,/,/
CCN(Cc1ccc2c(c1)OCO2)C(=O)CSc1nc(C)nc2sc(C)c(C)c12,?,.,?,18µM,.,.
CC(C)C(=O)N1CCN(c2ccc(NC(=O)c3ccco3)cc2Cl)CC1,?,.,?,?,.,.
COc1ccc(C(=O)Nc2cccc3c2CCCC3)cc1OC,.,.,.,.,.,.
O=C(c1ccc(CNS(=O)(=O)c2cccc(Cl)c2)cc1)N1CCCCC1,15µM,.,16µM,?,.,.
Cc1ccc(-c2nnn(CC(=O)N3CCCCC3)n2)cc1,.,.,.,.,.,.
C=CC[C@H](CC(=O)N(CCO)Cc1ccccc1)C(=O)N[C@H](COC(=O)[C@@H](CC=C)Cc1ccc(F)cc1)Cc1c[nH]c2ccccc12,?,-56,?,23µM,?,21µM
COc1ccc(S(=O)(=O)N2CCN(c3ccccc3)CC2)cc1-c1noc(C)n1,.,/,.,/,/,/
CCCCOC(=O)c1ccc(NC(=O)c2cc3c(=O)n4cccc(C)c4nc3s2)cc1,.,/,.,/,/,/
Cc1ccc(S(=O)(=O)N2CCC(c3nnc(-c4cccc(C)c4)o3)CC2)cc1,3.7µM,/,3.7µM,/,/,/
Cc1cc(C(C)(C)C)oc1C(=O)N(CC(=O)NC1CCCC1)c1c(C)cccc1C,5.17µM,.,11.6µM,.,?,?
CCN(CC)C(=O)CSc1nnc2nnc3cc(OC)ccc3n12,.,.,.,.,13µM,?
Cc1ccc(-c2cc(C(F)F)n3ncc(C(=O)N4CCN5CCCC5C4)c3n2)cc1 (stereo not given),?,?,15µM,?,.,.
CCN(CC)S(=O)(=O)c1cccc(C(=O)Nc2cc(C)cc(C)c2)c1,?,.,?,?,.,?
COc1ccccc1Cc1c(-c2cccc(Br)c2)nc2ccc(Br)cn12,?,.,?,/,?,?
Cn1c(-n2cccc2)c(-c2c(-c3ccc(F)cc3)[nH]c3c2c(=O)n(C)c(=O)n3C)c(=O)n(C)c1=O,.,/,.,/,/,/
SMILES,DT40 TDP1 no CPT,IL-1B inflam inh,DT40 TDP1 CPT,ELG1 repair inh,HT1080NT lethal,HT1080 IDH1KD tx
Cc1ccc(N2CC(c3nnc(Cc4ccc(F)cc4)o3)CC2=O)cc1 (stereo not given),.,/,.,/,/,/
CC(=O)c1ccccc1-c1ccc2c(c1)CC(CNC(=O)c1ccnc(Cl)c1)O2 (stereo not given),21µM,/,23µM,/,/,/
CCc1ccc2[nH]c(=O)c(CN(Cc3ccc4c(c3)OCO4)Cc3nnnn3C3CCCC3)cc2c1,?,-66,18µM,?,?,?
COc1ccc(OCC(=O)NNc2c3ccccc3nc3ccccc23)cc1,21µM,-51,23µM,?,.,?
COC(=O)C1=C(CN2CCN(C)CC2)NC(=O)NC1c1cc(C)ccc1C (stereo not given),.,.,.,.,.,.
Cc1oc(-c2cccc3ccccc23)nc1CN1CCC[C@H]1CO,.,.,.,.,.,.
CCCOc1ccc2c(C)c(CC(=O)OC)c(=O)oc2c1,10.3µM,.,?,?,.,.
CCc1cc2c(=O)c(-c3ccc4c(c3)OCCO4)coc2c(CN2CCCCC2C)c1O (stereo not given),1.46µM,?,1.84µM,.,.,?
O=C(CCc1ccccc1)Nc1ccccc1C(=O)NCc1ccco1,?,.,.,?,.,.
CN(CCCC1CCCC1)C(=O)c1cc(COc2ccc(F)cc2F)on1,?,-51.3,?,?,.,.
N/C(=N\c1nc2ccccc2o1)NC(=O)c1ccccc1,?,.,?,?,.,.
O=c1c2ccccc2nc(SCCN2CCCCC2)n1CCc1ccccc1,20.6µM,-60.2,?,.,?,14.6µM
Cc1ccc2nsnc2c1S(=O)(=O)N(Cc1ccco1)Cc1cc2ccc(C)c(C)c2[nH]c1=O,?,.,.,.,.,.
O=C(Nc1ccccc1)N1CCC2(CC1)CCN(C(=O)c1cnccn1)CC2,.,/,.,/,/,/
CC(C)OCCCNC(=O)c1ccc2c(c1)S(=O)(=O)c1ccccc1C2=O,?,.,.,.,.,.
Cc1cc(N2CCCC2=O)cc(C)c1S(=O)(=O)NCCOc1ccccc1,?,?,8.2µM,?,?,.[9.24 µM]
COc1ccc(C(C)(C)C)cc1NC(=O)COc1ccc(-c2nnco2)cc1,?,-50,?,.,.,.
CCCCCCNC(=O)O[C@H]1Cn2c(=O)ccc(=O)n2[C@@H]2CN(S(=O)(=O)c3ccc(C)cc3)C[C@]12O,3.66µM,-105.7,4.61µM,/,16.4µM,23.1µM
